About 79,000 compounds went through this panel and 15% of them were active in at least one assay; those are over-represented in the sample as a whole. A number with no mark means an inactive call. Calls of active or inactive are those of the source. No stated cut-off is given here; in the data, active means growth inhibition above about 70%; inactive means the rest.
Test: NCI Yeast Anticancer Drug Screen. Data for the mlh1 rad18 strain (AID 175)
Settings: S. cerevisiae mlh1 rad18 strain growth inhibition; at 50.0 µM; stronger effect = higher value
Summary of the method: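 Steps: expose repair-defective yeast to compound; measure growth; express inhibition against vehicle-treated controls.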

Compound | growth inhibition
C=C(c1ccc(OC)cc1)c1cc(C(C)(C)C)c(O)c(C(C)(C)C)c1 | 0.35%
C=C(C)COC(=O)COc1ccc(Cl)cc1 | 5.45%
O=C(NCc1ccc(Cl)c(Cl)c1)Nc1ccccc1F | 7.05%
CN(C)CCC(C(=O)C(C)(C)C)c1ccccn1 (stereo not given) | -0.6%
C=Cc1c(C)c(C)c(C=C)c(C)c1C | -17.3%
N#CCN1CCOCCOCCN(CC#N)CCOCCOCC1 | 42.1%
C=C[C@@H]1C(CO)=CCC2[C@H]1CCC1C(C)(C)C(=O)CC[C@]21C (stereo not given in full) | -47.1%
Cc1ccc(/C=C2\N=C(N3CCCC(CO)C3)NC2=O)cc1 (stereo not given) | -44%
CC1CC(C)OC(c2ccccc2)O1 (stereo not given) | 19.7%
COc1ccc(OC)c(C(=O)C=C(C(F)(F)F)C(F)(F)F)c1 | 58.9%
COc1ccc(Cc2c(O)ccc3ccccc23)cc1 | 99.2% (active)
ClSC(c1ccccc1)(c1ccccc1)c1ccccc1 | 33.4%
CCCCCCCCCCCCCC(=O)OCC1OC(n2cc(F)c(=O)[nH]c2=O)C(N)C(OC(=O)CCCCCCCCCCCCC)C1O (stereo not given) | 24.1%
CCN(CC)C(=O)C1CCN(CCC(=O)Nc2ccccc2)CC1 | 7.15%
CC1=C(C(=O)O)CCc2ccccc21 | 36.8%
O=C(c1ccccc1CO)N1CCCCC1 | -20.4%
N#CNC(=NCCO)NCCO | 26.6%
CC1CCC(C(C)C)C(OC2(c3ccccc3)OC(=O)c3ccccc32)C1 (stereo not given) | 16.4%
COc1ccccc1-n1c(O)c(N=Nc2ccc(Cl)cc2)c(=O)n(-c2ccc(I)cc2)c1=S | 27.1%
COC(=O)/C(=N/Nc1cccc(Cl)c1)C(C(=O)C(=O)Nc1cccc(Cl)c1C)c1nc2ccccc2nc1C (stereo not given) | 14.3%

Compound | growth inhibition
C=C(C)COc1ccc(-c2ccccc2)cc1 | -3.2%
COc1ccc(NC(=O)CC(=O)N/N=C/c2ccc(N(CCC#N)S(=O)(=O)c3ccccc3)cc2)cc1 | -2.75%
CNC(=O)/C(=C\c1ccccc1)NC(C)=O | -25.1%
CCOC(=O)NN(C(=O)OCC)C(C(=O)C1CCCCC1)N(NC(=O)OCC)C(=O)OCC | -8.4%
c1ccc(CCc2cccnc2)nc1 | -1.7%
O=C(c1cccc(F)c1)c1ccccc1Cc1ccccc1 | -11.4%
Cc1cccc(C)c1NC(=O)/C(=N/NC(N)=S)C(C)C(=O)c1ccc(Cl)cc1 (stereo not given) | 22.3%
Cn1c2ccccc2c2[nH]c3ccccc3c(=O)c21 | 28.6%
CN(C=O)C(C(=O)Nc1cccc2c(OC(=O)C(N(C)C=O)(N(C)C=O)N(C)C=O)c(N=Nc3ccc(S(=O)(=O)Nc4nccs4)cc3)cc(N=Nc3ccc(S(=O)(=O)Nc4nccs4)cc3)c12)(N(C)C=O)N(C)C=O (tested in a mixture with another compound) | 35.6%
COc1ccc(C2S/C(=C\c3ccccc3)C(=O)N2NC(=O)Cc2ccccc2)cc1 (stereo not given) | -12%
CC(=O)OC1CCC2(C)C3C/C(=N\O)C4(C)C(C(C)OC(C)=O)CCC4C3CCC2(C)C1 (stereo not given) | 95.9% (active)
Cc1cccc2c(N)c3cccc(C(=O)NCC[N+](C)(C)[O-])c3nc12 | 20.6%
OCCCCCCOc1ccc(-c2cc(-c3ccccn3)nc(-c3ccccn3)c2)cc1 | 65.5%
CCN(CC(=O)NC(=O)c1ccccc1)c1ccccc1 | -12.7%
COc1ccc(OC)c(NC(=O)CCC/C(CC(=O)c2ccc(O)c(OC)c2)=N\Nc2ccc([N+](=O)[O-])cc2)c1 | -25.6%
COc1ccccc1N=Nc1c(C)nc(N)nc1-c1ccccc1 | 23.6%
CCOC(=O)CCC(NC(=O)C(N)c1ccc([N+](=O)[O-])cc1)C(=O)NC(CCC(=O)OCC)C(=O)OCC (stereo not given) | 4.55%
Cc1c(C)n(COCCO)c2ncnc(N)c12 | -39%
CC1CN=C(N(Cc2ccc(F)cc2)C(=O)Nc2ccc(Cl)cc2)S1 (stereo not given) | -34.3%
O=C1C=C2CCCCCCCCC(C1)C2 (stereo not given) | 0.1%

Source: PubChem BioAssay (NCI)
